PubChem BioAssay (EPA / NIEHS)
Several values for one entry are separate records, joined by “and”; a condition that tells them apart may be missing. Equal entries are not always repeated. Inconclusive results are not listed. More than one record can exist for a structure, and the calls need not agree. Activity calls are given as the source filed them. Rule for the calls: active = hit-call score of the fitted dose curve at least 0.9, where 1 is the maximum; inconclusive = response in the unintended direction; inactive = score below 0.9.

Columns and labels:
[1] = target: human IkappaB Kinase alpha (IKKa), CHUK (gene 1147) (UniProt O15111); experiment: NVS_ENZ_hIKKa: NovaScreen (NVS) Enzymatic Assay for human IkappaB Kinase alpha (IKKa) (AID 2283167)
Summary of the method: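 Cell-free recombinant human IKKa with fluorescent substrate, product separated by electrophoretic mobility shift; read 1 hour after dosing. Primary screen duplicate at 25 uM, actives then concentration-response up to 50 uM; loss of signal relative to DMSO.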

[2] = target: PPP2CA (gene 5515) (UniProt P67775); experiment: NVS_ENZ_hPPP2CA: NovaScreen (NVS) Enzymatic Assay for human Protein Phosphatase 2 Aatalytic subunit Alpha (PPP2CA) (AID 2283199)
Chain of PPP2CA (gene 5515) (P67775 whole entry, looked up): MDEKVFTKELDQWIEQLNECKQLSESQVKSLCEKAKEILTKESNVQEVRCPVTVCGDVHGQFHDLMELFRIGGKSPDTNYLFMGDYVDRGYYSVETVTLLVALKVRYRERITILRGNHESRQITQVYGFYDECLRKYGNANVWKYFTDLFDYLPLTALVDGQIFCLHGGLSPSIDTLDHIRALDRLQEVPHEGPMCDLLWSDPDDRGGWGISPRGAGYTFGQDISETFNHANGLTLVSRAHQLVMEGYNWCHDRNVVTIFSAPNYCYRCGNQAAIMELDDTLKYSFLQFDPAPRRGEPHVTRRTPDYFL
Summary of the method: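 Recombinant human PPP2CA with fluorescent substrate; product separated from substrate by electrophoretic mobility shift, read 1.33 h after dosing. Duplicate single-point at 25 uM, then singleton concentration-response up to 50 uM; loss of signal versus DMSO.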

[3] = target: human Tyrosine Protein Kinase Receptor Tie-2 (Tie2), TEK (gene 7010) (UniProt Q02763); experiment: NVS_ENZ_hTie2: NovaScreen (NVS) Enzymatic Assay for human Tyrosine Protein Kinase Receptor Tie-2 (Tie2) (AID 2283225)
Chain of human Tyrosine Protein Kinase Receptor Tie-2 (Tie2), TEK (gene 7010) (Q02763 whole entry, looked up): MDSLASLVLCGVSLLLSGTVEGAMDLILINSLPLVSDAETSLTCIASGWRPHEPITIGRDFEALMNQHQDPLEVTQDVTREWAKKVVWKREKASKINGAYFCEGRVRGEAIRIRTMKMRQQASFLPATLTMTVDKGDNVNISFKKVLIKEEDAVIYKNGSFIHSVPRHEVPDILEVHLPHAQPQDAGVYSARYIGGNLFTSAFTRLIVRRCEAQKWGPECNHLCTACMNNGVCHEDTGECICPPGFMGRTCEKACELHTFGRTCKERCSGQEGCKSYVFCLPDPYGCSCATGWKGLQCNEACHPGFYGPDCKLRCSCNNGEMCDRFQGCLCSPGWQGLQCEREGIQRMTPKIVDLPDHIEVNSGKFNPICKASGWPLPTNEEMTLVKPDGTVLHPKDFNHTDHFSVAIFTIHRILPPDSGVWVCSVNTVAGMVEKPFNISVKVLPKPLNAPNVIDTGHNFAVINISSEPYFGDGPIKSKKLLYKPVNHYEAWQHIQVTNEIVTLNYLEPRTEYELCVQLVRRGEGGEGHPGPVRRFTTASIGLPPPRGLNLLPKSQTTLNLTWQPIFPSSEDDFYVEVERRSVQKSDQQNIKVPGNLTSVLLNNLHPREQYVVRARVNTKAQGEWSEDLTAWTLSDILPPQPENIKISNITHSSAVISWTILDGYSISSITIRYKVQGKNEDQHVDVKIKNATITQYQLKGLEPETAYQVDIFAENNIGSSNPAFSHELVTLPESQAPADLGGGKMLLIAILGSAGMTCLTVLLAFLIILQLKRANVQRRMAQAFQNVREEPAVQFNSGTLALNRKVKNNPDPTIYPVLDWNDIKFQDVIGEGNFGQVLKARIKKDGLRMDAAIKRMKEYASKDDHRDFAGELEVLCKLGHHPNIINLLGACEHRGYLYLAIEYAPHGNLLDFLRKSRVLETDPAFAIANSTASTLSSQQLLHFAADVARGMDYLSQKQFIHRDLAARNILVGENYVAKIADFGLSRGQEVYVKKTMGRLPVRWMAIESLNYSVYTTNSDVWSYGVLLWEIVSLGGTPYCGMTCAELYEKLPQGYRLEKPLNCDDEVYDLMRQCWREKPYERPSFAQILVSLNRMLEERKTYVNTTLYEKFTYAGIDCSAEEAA
Summary of the method: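 Recombinant human Tie2 kinase activity was read cell-free by fluorescence with electrophoretic mobility shift, 1 hour after dosing. The screen used 25 uM in duplicate, then concentration-response up to 50 uM. Signal loss was scored against DMSO.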

[4] = target: bovine Gamma-Aminobutyric Acid Type A Receptor BDZ, alpha 1 site (GABARa1), GABRA1 (gene 780973) (UniProt P08219); experiment: NVS_LGIC_bGABARa1: NovaScreen (NVS) Ligand-Gated Ion Channel Assay for bovine Gamma-Aminobutyric Acid Type A Receptor BDZ, alpha 1 site (GABARa1) (AID 2283321)
Summary of the method: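 Radioligand competition binding on bovine cortical membranes, 0.75 h, filter-based scintillation counting. Primary single concentration 25 uM in duplicate; actives rerun in concentration-response to 50 uM max. Loss of signal fitted versus DMSO.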

[5] = test system: rat Monoamine Oxidase, MAO-A, Peripheral (MAOAP), gene 29253; experiment: NVS_ENZ_rMAOAP: NovaScreen (NVS) Enzymatic Assay for rat Monoamine Oxidase, MAO-A, Peripheral (MAOAP) (AID 2283237)
Summary of the method: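 Rat liver mitochondrial membranes served as the MAO-A source, with enzyme activity measured by radiometric scintillation counting 1.17 hours after dosing. Loss of signal was fitted against DMSO; primary screen used 25 uM in duplicate, follow-up used concentration series.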

[6] = target: rat Monoamine Oxidase, MAO-B, Central (MAOBC), Maob (gene 25750) (UniProt P19643); experiment: NVS_ENZ_rMAOBC: NovaScreen (NVS) Enzymatic Assay for rat Monoamine Oxidase, MAO-B, Central (MAOBC) (AID 2283238)
Summary of the method: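 MAO-B activity in rat brain tissue preparation, cell-free, measured radiometrically by scintillation counting 1.17 h after dosing. Screened in duplicate at 25 uM; actives then in concentration-response up to 50 uM. Loss of signal versus DMSO scored.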

[7] = target: Norway rat Vesicular Monoamine Transporter (VMAT2), neurotransmitter transporter, Slc18a2 (gene 25549) (UniProt Q01827); experiment: NVS_TR_rVMAT2: NovaScreen (NVS) Transporter Assay for Norway rat Vesicular Monoamine Transporter (VMAT2), neurotransmitter transporter (AID 2283376);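 note: actives lower the bound radioligand signal below the DMSO level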
Summary of the method: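 Radioligand displacement binding on rat forebrain tissue preparation, filter-based scintillation read-out 1 hour after dosing. Primary screen in duplicate at 25 uM, then concentration series for actives; loss of signal versus DMSO.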

[8] = target: Cellular tumor antigen p53 (Homo sapiens) (UniProt P04637); experiment: TOX21_p53_BLA_p2_ratio: Tox21 HCT-116 p53 Agonism Beta-lactamase Assay, Ratio, Phase 2 (AID 2283592)
Chain of Cellular tumor antigen p53 (Homo sapiens) (P04637 whole entry, looked up): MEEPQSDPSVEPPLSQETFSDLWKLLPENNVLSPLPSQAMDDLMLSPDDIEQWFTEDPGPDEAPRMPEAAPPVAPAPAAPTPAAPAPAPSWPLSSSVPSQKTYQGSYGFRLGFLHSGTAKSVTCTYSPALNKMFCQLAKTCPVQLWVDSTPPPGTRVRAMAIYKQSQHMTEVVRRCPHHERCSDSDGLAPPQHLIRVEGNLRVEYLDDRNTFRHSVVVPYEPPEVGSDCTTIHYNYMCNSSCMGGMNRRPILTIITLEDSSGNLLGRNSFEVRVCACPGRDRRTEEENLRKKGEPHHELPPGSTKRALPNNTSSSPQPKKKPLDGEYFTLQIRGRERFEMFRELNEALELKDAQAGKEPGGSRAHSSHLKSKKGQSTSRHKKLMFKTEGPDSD
Summary of the method: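 HCT116 p53-bla; 4000 cells/well; 5 h pre-incubation; cpd in DMSO, 217-fold dilution; 16 h 37C/5% CO2; CCF4-AM 2 h RT; Ex 405, Em 460/530 ratio; DMSO = baseline; positive fitting direction.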

[9] = target: Cellular tumor antigen p53 (Homo sapiens) (UniProt P04637); experiment: TOX21_p53_BLA_p3_ratio: Tox21 HCT-116 p53 Agonism Beta-lactamase Assay, Ratio, Phase 3 (AID 2283596)
Summary of the method: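 HCT116 p53-bla cells (4000/well) given compound in DMSO (217-fold dilution) after 5 h, incubated 16 h at 37C. CCF4-AM substrate 2 h at room temperature; 460/530 nm emission ratio, gain fitted against DMSO.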

[10] = target: Cellular tumor antigen p53 (Homo sapiens) (UniProt P04637); experiment: TOX21_p53_BLA_p5_ratio: Tox21 HCT-116 p53 Agonism Beta-lactamase Assay, Ratio, Phase 5 (AID 2283599)
Summary of the method: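 HCT-116 p53-bla cells (4000/well) plated 5 h, dosed with compound (217-fold DMSO dilution) for 16 h at 37 C; CCF4-AM substrate 2 h at room temperature. Activity is the 460/530 nm emission ratio (405 nm excitation), fitted in gain-of-signal direction versus DMSO.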

[11] = target: Cellular tumor antigen p53 (Homo sapiens) (UniProt P04637); experiment: TOX21_p53_BLA_p4_ratio: Tox21 HCT-116 p53 Agonism Beta-lactamase Assay, Ratio, Phase 4 (AID 2283601)
Summary of the method: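 HCT-116 p53 beta-lactamase reporter cells (4000/well) preincubated 5 h, then compound (217-fold dilution of DMSO stock) for 16 h at 37C. CCF4-AM substrate added 2 h at room temperature; 460/530 nm emission ratio fitted upward versus DMSO.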

[12] = test system: rat CYP2B1, gene 24300; experiment: NVS_ADME_rCYP2B1: NovaScreen (NVS) CYP450-related Enzyme Activity (ADME) Assay for rat CYP2B1 (AID 2283117)
Summary of the method: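 Recombinant rat CYP2B1 with fluorogenic substrate, read at 0.75 h. Primary screen in duplicate at 10 uM; compounds meeting threshold (e.g., 30% inhibition) re-run in concentration-response up to 20 uM. Fitted against acetonitrile control.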

[13] = target: Bile acid receptor (Homo sapiens) (UniProt Q96RI1); experiment: NVS_NR_hFXR_Agonist: NovaScreen (NVS) Nuclear Receptor Binding Assay for human Farnesoid X Receptor Agonism (FXR) (AID 2283347)
Chain of Bile acid receptor (Homo sapiens) (Q96RI1 whole entry, looked up): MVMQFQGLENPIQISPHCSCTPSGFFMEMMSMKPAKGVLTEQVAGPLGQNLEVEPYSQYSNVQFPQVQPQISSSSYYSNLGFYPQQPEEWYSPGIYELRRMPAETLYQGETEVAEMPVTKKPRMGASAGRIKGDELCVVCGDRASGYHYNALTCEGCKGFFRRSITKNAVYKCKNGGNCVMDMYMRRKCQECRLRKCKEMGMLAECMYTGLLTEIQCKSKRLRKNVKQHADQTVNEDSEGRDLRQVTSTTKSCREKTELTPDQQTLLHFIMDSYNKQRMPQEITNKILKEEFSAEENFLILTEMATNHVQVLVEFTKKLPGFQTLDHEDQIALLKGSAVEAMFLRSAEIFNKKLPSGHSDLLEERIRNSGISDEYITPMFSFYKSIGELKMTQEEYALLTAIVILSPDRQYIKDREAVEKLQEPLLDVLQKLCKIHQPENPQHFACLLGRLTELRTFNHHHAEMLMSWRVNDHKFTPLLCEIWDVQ
Summary of the method: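 Cell-free TR-FRET binding assay with extracted human FXR protein, agonist format, read 1 h after dosing. Primary screen at 25 uM single concentration in duplicate, actives retested in concentration series; gain of signal versus DMSO.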

[14] = target: human Acetylcholinesterase (AChE), ACHE (gene 43) (UniProt P22303); experiment: NVS_ENZ_hAChE: NovaScreen (NVS) Enzymatic Assay for human Acetylcholinesterase (AChE) (AID 2283129)
Chain of human Acetylcholinesterase (AChE), ACHE (gene 43) (P22303 whole entry, looked up): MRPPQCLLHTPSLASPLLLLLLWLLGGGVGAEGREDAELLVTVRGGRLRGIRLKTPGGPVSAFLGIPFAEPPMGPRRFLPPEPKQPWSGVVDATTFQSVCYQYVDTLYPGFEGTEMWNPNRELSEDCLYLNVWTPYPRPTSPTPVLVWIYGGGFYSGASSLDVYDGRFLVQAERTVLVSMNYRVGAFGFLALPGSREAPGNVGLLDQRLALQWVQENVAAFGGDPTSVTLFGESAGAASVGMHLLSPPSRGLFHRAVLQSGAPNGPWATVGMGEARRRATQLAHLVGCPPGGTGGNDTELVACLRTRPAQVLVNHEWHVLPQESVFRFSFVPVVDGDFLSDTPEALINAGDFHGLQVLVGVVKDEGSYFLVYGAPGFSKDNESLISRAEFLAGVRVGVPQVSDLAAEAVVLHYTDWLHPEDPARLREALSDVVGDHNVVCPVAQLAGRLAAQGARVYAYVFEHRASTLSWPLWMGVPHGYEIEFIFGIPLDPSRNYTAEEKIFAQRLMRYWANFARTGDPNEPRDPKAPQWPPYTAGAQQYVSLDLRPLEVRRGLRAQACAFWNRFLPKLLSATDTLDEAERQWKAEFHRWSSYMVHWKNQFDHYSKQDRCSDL
Summary of the method: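 Cell-free colorimetric enzyme-activity assay; compounds read 0.33 hour after dosing, loss of signal vs DMSO baseline. Primary screen in duplicate at 25 uM single concentration, with active compounds retested in concentration series.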

[15] = target: human CYP4F12, CYP4F12 (gene 66002) (UniProt Q9HCS2); experiment: NVS_ADME_hCYP4F12: NovaScreen (NVS) CYP450-related Enzyme Activity (ADME) Assay for human CYP4F12 (AID 2283111)
Chain of human CYP4F12, CYP4F12 (gene 66002) (Q9HCS2 whole entry, looked up): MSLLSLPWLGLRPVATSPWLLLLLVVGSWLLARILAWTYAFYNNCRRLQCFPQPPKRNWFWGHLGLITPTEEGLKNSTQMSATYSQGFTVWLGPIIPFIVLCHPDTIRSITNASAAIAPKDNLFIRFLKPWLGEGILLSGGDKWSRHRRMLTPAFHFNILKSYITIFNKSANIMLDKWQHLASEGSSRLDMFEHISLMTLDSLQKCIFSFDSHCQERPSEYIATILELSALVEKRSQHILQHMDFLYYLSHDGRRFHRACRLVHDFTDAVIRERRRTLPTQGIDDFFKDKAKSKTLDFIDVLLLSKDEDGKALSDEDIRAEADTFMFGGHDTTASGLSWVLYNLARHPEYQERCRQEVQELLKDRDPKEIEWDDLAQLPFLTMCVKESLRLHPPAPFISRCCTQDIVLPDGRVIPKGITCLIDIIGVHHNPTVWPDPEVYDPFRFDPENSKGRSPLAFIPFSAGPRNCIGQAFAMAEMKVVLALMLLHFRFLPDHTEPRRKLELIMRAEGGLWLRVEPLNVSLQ
Summary of the method: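 Cell-free fluorescence assay of recombinant human CYP4F12 activity on a specific substrate, read 0.5 h after dosing. Primary screen in duplicate at 10 uM, then concentration series for actives; loss of signal fitted against acetonitrile negative control.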

[16] = target: Protein deacetylase HDAC6 (Homo sapiens) (UniProt Q9UBN7); experiment: NVS_ENZ_hHDAC6: NovaScreen (NVS) Enzymatic Assay for human Histone Deacetylase 6 (HDAC6) (AID 2283164)
Chain of Protein deacetylase HDAC6 (Homo sapiens) (Q9UBN7 whole entry, looked up): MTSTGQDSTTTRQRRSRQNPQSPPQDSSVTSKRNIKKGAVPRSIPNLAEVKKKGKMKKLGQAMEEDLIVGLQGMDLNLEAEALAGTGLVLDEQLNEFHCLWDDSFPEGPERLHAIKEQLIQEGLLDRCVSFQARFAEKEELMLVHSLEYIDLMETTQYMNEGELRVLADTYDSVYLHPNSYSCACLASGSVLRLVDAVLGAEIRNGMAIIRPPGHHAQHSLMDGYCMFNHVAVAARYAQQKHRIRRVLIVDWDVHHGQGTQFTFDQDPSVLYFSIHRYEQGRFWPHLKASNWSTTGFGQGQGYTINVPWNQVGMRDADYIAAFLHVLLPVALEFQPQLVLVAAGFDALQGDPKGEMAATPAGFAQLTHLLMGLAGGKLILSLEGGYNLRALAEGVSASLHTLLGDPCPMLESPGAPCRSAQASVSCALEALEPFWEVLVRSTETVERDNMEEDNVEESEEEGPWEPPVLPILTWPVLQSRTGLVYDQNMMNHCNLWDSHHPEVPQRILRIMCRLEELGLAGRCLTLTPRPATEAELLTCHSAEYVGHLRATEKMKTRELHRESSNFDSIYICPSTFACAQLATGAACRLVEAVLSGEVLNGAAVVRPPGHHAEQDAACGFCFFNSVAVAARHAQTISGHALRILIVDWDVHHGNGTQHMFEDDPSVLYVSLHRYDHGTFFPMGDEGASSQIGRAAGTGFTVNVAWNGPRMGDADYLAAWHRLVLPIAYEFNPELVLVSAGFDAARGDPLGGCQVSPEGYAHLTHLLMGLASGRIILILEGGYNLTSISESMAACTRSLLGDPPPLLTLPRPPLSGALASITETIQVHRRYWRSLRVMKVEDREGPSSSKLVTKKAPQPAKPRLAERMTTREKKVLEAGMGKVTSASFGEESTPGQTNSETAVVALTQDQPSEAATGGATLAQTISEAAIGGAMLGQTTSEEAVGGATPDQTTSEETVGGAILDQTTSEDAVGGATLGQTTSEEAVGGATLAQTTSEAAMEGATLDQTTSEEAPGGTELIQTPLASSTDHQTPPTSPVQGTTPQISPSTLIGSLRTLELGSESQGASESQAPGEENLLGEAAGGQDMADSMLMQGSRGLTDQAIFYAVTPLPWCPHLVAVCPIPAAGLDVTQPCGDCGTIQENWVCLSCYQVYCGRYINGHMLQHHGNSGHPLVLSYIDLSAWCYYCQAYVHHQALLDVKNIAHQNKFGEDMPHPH
Summary of the method: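 Recombinant human HDAC6 with fluorescent substrate, 1 h; product separated from substrate by electrophoretic mobility shift. Primary screen in duplicate at 25 uM; actives retested singly in concentration-response up to 50 uM, fitted relative to DMSO.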

Structure (SMILES): CCN(CC)CCNc1ccc(CNC=O)c2sc3ccc(OC)cc3c(=O)c12
- outcome [1]: inactive
- outcome [2]: inactive
- outcome [3]: inactive
- outcome [4]: inactive

Structure (SMILES): N#CSCSc1nc2ccccc2s1
- AC50 [5]: 25 µM (active)
- outcome [6]: inactive

Structure (SMILES): C=CCOC(Cn1ccnc1)c1ccc(Cl)cc1Cl (stereo not drawn)
- AC50 [7]: 12 µM (active)
- AC50 [8]: 76.1 µM (active) and 72.5 µM (active)
- outcome [8]: inactive
- AC50 [9]: 83 µM (active) and 73.3 µM (active)
- outcome [9]: inactive
- AC50 [10]: 79.4 µM (active) and 77.2 µM (active)
- outcome [10]: inactive
- AC50 [11]: 80.8 µM (active) and 83.9 µM (active)
- outcome [11]: inactive

Structure (SMILES): CCCCOC(=O)C(C)Oc1ccc(Oc2ccc(C(F)(F)F)cn2)cc1 (stereo not drawn)
- outcome [12]: inactive
- outcome [13]: inactive

Structure (SMILES): CCCCC(CC)COP(=O)(OCC(CC)CCCC)OCC(CC)CCCC (stereo not drawn)
- AC50 [14]: 32.7 µM (active)

Structure (SMILES): CCCCCOC(C)=O
- outcome [14]: inactive

Structure (SMILES): c1ccc2c(c1)-c1cccc3c1c-2cc1ccccc13
- outcome [14]: inactive

Structure (SMILES): CCc1ccc(O)c(C(C)(C)C)c1
- outcome [15]: inactive
- outcome [16]: inactive

Structure (SMILES): CC(C)CCCCCCCOC(=O)CCCCC(=O)OCCCCCCCC(C)C
- AC50 [14]: 7.43 µM (active)
